Data published in PubChem BioAssay (NCI).
This is part of a sample that, as a whole, favours compounds with a hit. Of some 83,000 tested, about 20% had one in any assay.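 Activity criterion: percent growth below 10, measured after cells in 96-well plates were exposed to a single compound concentration for 48 hours.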 The source made the active and inactive calls.

What was measured:
Experiment in all cases: NCI-60 one-dose screen, 48 h (100 = growth as untreated, 0 = no growth, -100 = all killed)
Conditions in all cases: 10 µM unless noted
SR leukemia = tested on: SR leukemia
RPMI-8226 leukemia = tested on: RPMI-8226 leukemia
OVCAR-8 ovarian = tested on: OVCAR-8 ovarian
OVCAR-5 ovarian = tested on: OVCAR-5 ovarian
OVCAR-4 ovarian = tested on: OVCAR-4 ovarian
SK-OV-3 ovarian = tested on: SK-OV-3 ovarian
OVCAR-3 ovarian = tested on: OVCAR-3 ovarian
HS 578T breast = tested on: HS 578T breast
NCI/ADR-RES ovarian = tested on: NCI/ADR-RES ovarian
T-47D breast = tested on: T-47D breast
BT-549 breast = tested on: BT-549 breast
MDA-MB-435 melanoma = tested on: MDA-MB-435 melanoma
SW-620 colon = tested on: SW-620 colon
MCF7 breast = tested on: MCF7 breast
HCT-116 colon = tested on: HCT-116 colon
HCC-2998 colon = tested on: HCC-2998 colon
KM12 colon = tested on: KM12 colon
IGROV1 ovarian = tested on: IGROV1 ovarian

Measured: growth

COc1ccc(Nc2nc(N)nc3c2CCN(Cc2ccc(OC)cc2OC)C3=O)cc1
inactive: SR leukemia 60.2% | RPMI-8226 leukemia 41.9% | OVCAR-8 ovarian 82.6% | OVCAR-5 ovarian 72.5% | OVCAR-4 ovarian 91.2% | SK-OV-3 ovarian 90.5% | OVCAR-3 ovarian 88% | HS 578T breast 82.7% | NCI/ADR-RES ovarian 93.4% | T-47D breast 75.9% | BT-549 breast 74.9% | MDA-MB-435 melanoma 79.2% | SW-620 colon 80% | MCF7 breast 87.7% | HCT-116 colon 49.9% | HCC-2998 colon 94.2% | KM12 colon 85.1%

COc1ccc2cc(-c3ccc(-c4ccc(C(=N)N)cc4)s3)ccc2c1
active: OVCAR-3 ovarian -15.4%
inactive: SR leukemia 30.4% | RPMI-8226 leukemia 91% | OVCAR-8 ovarian 101% | OVCAR-5 ovarian 103% | OVCAR-4 ovarian 97.3% | IGROV1 ovarian 69.6% | HS 578T breast 105% | NCI/ADR-RES ovarian 106% | T-47D breast 91.2% | BT-549 breast 97.9% | MDA-MB-435 melanoma 108% | SW-620 colon 84.6% | MCF7 breast 73.2% | HCT-116 colon 71.3% | HCC-2998 colon 101% | KM12 colon 66.4%

O=c1cc(Cc2ccc([N+](=O)[O-])cc2)[nH]c(=O)[nH]1
inactive: SR leukemia 91.9% | RPMI-8226 leukemia 91.6% | OVCAR-8 ovarian 103% | OVCAR-5 ovarian 98.2% | OVCAR-4 ovarian 108% | SK-OV-3 ovarian 99.1% | IGROV1 ovarian 117% | HS 578T breast 100% | NCI/ADR-RES ovarian 109% | BT-549 breast 98.3% | MDA-MB-435 melanoma 107% | SW-620 colon 103% | MCF7 breast 106% | HCT-116 colon 103% | HCC-2998 colon 105% | KM12 colon 106%

COc1ccc2c(c1)[nH]c(=O)c1c3cccc(F)c3cn21
active: RPMI-8226 leukemia -49.8% | IGROV1 ovarian 6.16% | MDA-MB-435 melanoma -51.9% | KM12 colon 8.44%
inactive: SR leukemia 39.9% | OVCAR-8 ovarian 27.4% | OVCAR-5 ovarian 47.9% | OVCAR-4 ovarian 47.8% | SK-OV-3 ovarian 42.3% | NCI/ADR-RES ovarian 15.8% | T-47D breast 63.9% | BT-549 breast 42.8% | SW-620 colon 27.2% | MCF7 breast 22.3% | HCT-116 colon 24.6% | HCC-2998 colon 31.9%

Cc1nc2ncccc2nc1Nc1ccc(S(=O)(=O)Nc2cncs2)cc1
inactive: SR leukemia 102% | RPMI-8226 leukemia 88.4% | OVCAR-8 ovarian 103% | OVCAR-5 ovarian 96.4% | OVCAR-4 ovarian 98.6% | SK-OV-3 ovarian 86.2% | IGROV1 ovarian 51% | HS 578T breast 92.8% | NCI/ADR-RES ovarian 98% | T-47D breast 82.7% | BT-549 breast 83% | MDA-MB-435 melanoma 114% | SW-620 colon 102% | MCF7 breast 82.2% | HCT-116 colon 97.5% | HCC-2998 colon 95.1% | KM12 colon 97.7%

CC(=O)Oc1csc(N(C(C)=O)c2cccc(C(F)(F)F)c2)n1
inactive: SR leukemia 107% | RPMI-8226 leukemia 75.8% | OVCAR-8 ovarian 94.1% | OVCAR-5 ovarian 96.2% | OVCAR-4 ovarian 89.4% | SK-OV-3 ovarian 99.6% | IGROV1 ovarian 98.4% | HS 578T breast 93% | NCI/ADR-RES ovarian 104% | T-47D breast 87.7% | MDA-MB-435 melanoma 98.1% | SW-620 colon 98.7% | HCT-116 colon 86.6% | HCC-2998 colon 108% | KM12 colon 99.3%
active: BT-549 breast -89.8%

Cc1ccc(S(=O)(=O)n2cc(C(=O)C(=O)N3CCOCC3)c3ccccc32)cc1
inactive: SR leukemia 77.8% | RPMI-8226 leukemia 59.6% | OVCAR-8 ovarian 91.5% | OVCAR-5 ovarian 85.7% | OVCAR-4 ovarian 89.1% | SK-OV-3 ovarian 97.9% | OVCAR-3 ovarian 91.4% | HS 578T breast 101% | NCI/ADR-RES ovarian 75.1% | T-47D breast 74.8% | BT-549 breast 87.5% | MDA-MB-435 melanoma 104% | SW-620 colon 101% | HCT-116 colon 87.1% | HCC-2998 colon 99.6% | KM12 colon 98.7%

CC(C)(C)n1cc(-c2ccnc(NCCCNS(=O)(=O)c3ccc(Br)cc3)c2)c(-c2cccc(O)c2)n1
active: SR leukemia -16% | RPMI-8226 leukemia -6% | SW-620 colon 7.75% | MCF7 breast 7.27% | HCC-2998 colon -56.1% | KM12 colon 1.78%
inactive: OVCAR-8 ovarian 41.1% | OVCAR-5 ovarian 38.5% | OVCAR-4 ovarian 36.5% | SK-OV-3 ovarian 62.6% | IGROV1 ovarian 34.9% | HS 578T breast 16.9% | NCI/ADR-RES ovarian 43.7% | T-47D breast 29.9% | MDA-MB-435 melanoma 39% | HCT-116 colon 22.6%

CSc1nc2c(c(=O)[nH]1)C(c1ccc(C)cc1)C=C(C(=O)O)N2 (configuration not stated)
inactive: SR leukemia 117% | RPMI-8226 leukemia 112% | OVCAR-8 ovarian 105% | OVCAR-5 ovarian 114% | OVCAR-4 ovarian 113% | SK-OV-3 ovarian 115% | IGROV1 ovarian 107% | HS 578T breast 86.3% | NCI/ADR-RES ovarian 109% | T-47D breast 96.6% | BT-549 breast 93.6% | SW-620 colon 99.8% | MCF7 breast 101% | HCT-116 colon 109% | HCC-2998 colon 102% | KM12 colon 112%

COc1ccc2[nH]c(=O)c3c4ccccc4cn3c2c1
inactive: OVCAR-8 ovarian 24.4% | OVCAR-5 ovarian 31.4% | OVCAR-4 ovarian 49.1% | SK-OV-3 ovarian 32.8% | IGROV1 ovarian 16.8% | NCI/ADR-RES ovarian 24.8% | T-47D breast 44.6% | BT-549 breast 37.9% | SW-620 colon 13.3% | MCF7 breast 17.1% | HCC-2998 colon 31.3% | KM12 colon 10.4%
active: SR leukemia -27.2% | RPMI-8226 leukemia -59.6% | MDA-MB-435 melanoma -23.3% | HCT-116 colon -28.9%

O=S(=O)(c1ccc(OCCO)cc1)c1ccc(OCCO)cc1
inactive: SR leukemia 99.4% | RPMI-8226 leukemia 81% | OVCAR-8 ovarian 102% | OVCAR-5 ovarian 101% | OVCAR-4 ovarian 111% | SK-OV-3 ovarian 118% | IGROV1 ovarian 87.5% | NCI/ADR-RES ovarian 103% | T-47D breast 120% | BT-549 breast 109% | MDA-MB-435 melanoma 102% | SW-620 colon 94.6% | HCT-116 colon 101% | HCC-2998 colon 104%

Clc1ccc2c(NC3CCC(NC4CCCCC4)CC3)ccnc2c1 (configuration not stated)
inactive: RPMI-8226 leukemia 39.4% | OVCAR-8 ovarian 52.2% | OVCAR-5 ovarian 84.4% | OVCAR-4 ovarian 50% | SK-OV-3 ovarian 73.4% | IGROV1 ovarian 83.4% | NCI/ADR-RES ovarian 68% | T-47D breast 48.1% | BT-549 breast 86.8% | MDA-MB-435 melanoma 26.8% | SW-620 colon 32.7% | MCF7 breast 37.8% | HCT-116 colon 35.8% | HCC-2998 colon 65.2% | KM12 colon 67.2%
active: SR leukemia -3.32%

CCOC(=O)CC(=O)OC
inactive: SR leukemia 76.7% | RPMI-8226 leukemia 97.4% | OVCAR-8 ovarian 103% | OVCAR-5 ovarian 101% | OVCAR-4 ovarian 100% | SK-OV-3 ovarian 101% | IGROV1 ovarian 111% | HS 578T breast 114% | NCI/ADR-RES ovarian 113% | BT-549 breast 101% | MDA-MB-435 melanoma 110% | SW-620 colon 98.8% | MCF7 breast 91.5% | HCT-116 colon 104% | HCC-2998 colon 104% | KM12 colon 115%

ClC(Cl)c1nc(-c2cccnc2)n2nc(-c3ccccc3)cc2n1
active: OVCAR-5 ovarian 7.66% | OVCAR-4 ovarian 9.31% | OVCAR-3 ovarian -47.5% | NCI/ADR-RES ovarian -11.2% | MDA-MB-435 melanoma 0.991% | SW-620 colon 0.424% | HCT-116 colon 0.678% | HCC-2998 colon -68.7% | KM12 colon 2.3%
inactive: SR leukemia 13.4% | RPMI-8226 leukemia 33.2% | OVCAR-8 ovarian 27.7% | IGROV1 ovarian 13.9% | HS 578T breast 51.6% | T-47D breast 50.2% | BT-549 breast 68.4%

COc1ccc(C(=O)n2nc(/C=C/c3ccc(O)c(OC)c3)cc2/C=C/c2ccc(O)c(OC)c2)cc1
inactive: IGROV1 ovarian 12.8% | NCI/ADR-RES ovarian 26% | HCC-2998 colon 16.4%
active: SR leukemia -9.23% | RPMI-8226 leukemia -27.3% | OVCAR-8 ovarian -5.24% | OVCAR-5 ovarian -18.8% | OVCAR-4 ovarian -7.85% | OVCAR-3 ovarian 1.05% | HS 578T breast 0.538% | T-47D breast -4.93% | MDA-MB-435 melanoma -22.5% | SW-620 colon 4.16% | MCF7 breast -3.07% | HCT-116 colon -0.661% | KM12 colon 6.33%

Cc1c(C(=N)C(C#N)C#N)c(=N)oc2c1ccc1ccccc12
inactive: SR leukemia 26.1% | RPMI-8226 leukemia 44.7% | OVCAR-8 ovarian 80.8% | OVCAR-5 ovarian 104% | OVCAR-4 ovarian 95.3% | OVCAR-3 ovarian 95.5% | HS 578T breast 69.8% | NCI/ADR-RES ovarian 83.8% | T-47D breast 71.9% | BT-549 breast 73.9% | MDA-MB-435 melanoma 83.6% | SW-620 colon 92.2% | MCF7 breast 57.9% | HCT-116 colon 79.6% | HCC-2998 colon 80.3% | KM12 colon 101%
active: IGROV1 ovarian -2.09%

O=C1C2(c3ccccc3)C(c3ccccc3)=C(c3ccccc3)C1(c1ccccc1)C1CC=CC12 (configuration not stated)
inactive: SR leukemia 101% | RPMI-8226 leukemia 50.2% | OVCAR-8 ovarian 87.5% | OVCAR-5 ovarian 97.9% | OVCAR-4 ovarian 69.5% | IGROV1 ovarian 86.9% | OVCAR-3 ovarian 89.5% | HS 578T breast 106% | NCI/ADR-RES ovarian 90.3% | T-47D breast 68.3% | BT-549 breast 99.4% | MDA-MB-435 melanoma 92.9% | SW-620 colon 93.8% | MCF7 breast 82.8% | HCT-116 colon 76% | HCC-2998 colon 87.7% | KM12 colon 80%

CC(=O)Nc1ccc(S(=O)(=O)n2ccc(-c3ccc4c(c3)CCC(C)(C)O4)n2)cc1
inactive: SR leukemia 56.4% | RPMI-8226 leukemia 43.7% | OVCAR-8 ovarian 69.4% | OVCAR-5 ovarian 96.3% | OVCAR-4 ovarian 46.2% | IGROV1 ovarian 68% | OVCAR-3 ovarian 74.4% | HS 578T breast 102% | NCI/ADR-RES ovarian 56.9% | T-47D breast 31.1% | MDA-MB-435 melanoma 67.3% | SW-620 colon 82.5% | MCF7 breast 66.2% | HCT-116 colon 29.9% | HCC-2998 colon 83.3% | KM12 colon 67.4%

COc1ccc(C(=O)N2NC(=O)/C(=C/c3ccc(Br)cc3)N=C2c2ccccc2)cc1
inactive: SR leukemia 57.2% | RPMI-8226 leukemia 71.7% | OVCAR-8 ovarian 78.4% | OVCAR-5 ovarian 91.4% | OVCAR-4 ovarian 92.7% | IGROV1 ovarian 92.5% | HS 578T breast 94.9% | NCI/ADR-RES ovarian 83.4% | T-47D breast 85.6% | BT-549 breast 85.5% | MDA-MB-435 melanoma 90.7% | SW-620 colon 91.3% | MCF7 breast 85.1% | HCT-116 colon 75.5% | HCC-2998 colon 105% | KM12 colon 99.6%
